Screens as filed in PubChem.
Glioma ERSR ind: qHTS for Inducers of the Endoplasmic Reticulum Stress Response (ERSR) in Human Glioma: qHTS; U87-MG GRP78 promoter luciferase reporter, 16 h; AID 602332, 2012; Potency, µM, inactives show top-dose activation, actives largely listed as activators; 420,000 compounds, 0.02% hits; active = well fitted activation curve with a large enough effect; inconclusive = small, poorly fitted or top-dose-only effect; inactive = no such curve, though single readings can be large or run the other way; note: potency is the fitted concentration of half-maximal effect; series mostly up to about 76 µM; % of control where 0% means no effect; nearly all actives have a fitted effect of over 35% in size
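ERSR induction read as luciferase luminescence (Bright-Glo, 10 min at room temperature) in stably transfected human U87-MG glioma cells exposed to compounds for 16 h, using GRP78 as sensor.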
KCNH2 3.1 inh: qHTS for Inhibitors of KCHN2 3.1: Mutant qHTS; U2OS KCNH2 3.1, thallium flux FluxOr; hits give low values; activity change, % (tested at about 1.8 µM); 340,000 compounds, 0.95% hits;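 active = maximum activity change below -70%; inconclusive = maximum activity change from -70% to -50%; inactive = maximum activity change above -50%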;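 note: thallium influx rate constant from kinetic fluorescence after stimulation buffer; % is set by controls: 0 for no effect and ±100 for the full control effect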
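Normalized rate constant (relative to positive and negative DMSO controls) derived from a 2 min kinetic fluorescence read after stimulation; U2OS cells expressing the 3.1 isoform via virus at 1.77 x 10^8 /mL.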
KCNH2 WT inh: qHTS for Inhibitors of KCHN2 3.1: Wildtype qHTS. Voltage-gated inwardly rectifying potassium channel KCNH2 (Homo sapiens), Q12809. U2OS, BacMam KCNH2, thallium flux FluxOr; hits give low values. activity change, % at 1.84 µM. 340,000 compounds, 0.37% hits. AID 720551, 2013;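 active = maximum activity change below -70%; inconclusive = maximum activity change between -70% and -50%; inactive = maximum activity change above -50%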; note: % is set by controls: 0 for no effect and ±100 for the full control effect
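U2OS cells were transduced with wild-type KCNH2 virus (2.03 x 10^8 / mL) for 4 h at room temperature, then cultured overnight at 37 C. Thallium flux was read with FluxOr dye. Rate constants were normalized to DMSO controls.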
gsp antagonist: qHTS for Antagonists of gsp, the Etiologic Mutation Responsible for Fibrous Dysplasia/McCune-Albright Syndrome: qHTS. AID 624288, 2012. 340,000 compounds, 0.4% hits. Potency, µM (doses to about 76.9 µM), for inactives: at the top dose activity change, negative = inhibition, hits mostly inhibitors. gsp-mutant cells, cAMP HTRF, 30 min; calls by dose curve; cell line not stated here;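 note: intracellular cAMP measured with PDE inhibitor Ro 20-1724 present during compound exposure; potency is the fitted concentration of half-maximal effect; % is set by controls: 0 for no effect and ±100 for the full control effect; nearly all actives have a fitted effect of over 65% in size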
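Measurement of cellular cAMP by homogeneous time-resolved fluorescence following a 30 min compound exposure at 37C. The PDE inhibitor […] was present throughout; the assay buffer was DPBS with 0.05% BSA and 0.005% Tween 20.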
Akt phos inh: HTS Assay for Inhibitors of Akt Phophorylation: Primary Screen. Neuro2A IGF-stimulated pAkt S473 HTRF, 20 min; hits give low values. activity change, % for hits at 50 µM. 360,000 compounds, 0.32% hits. AID 651550, 2012; in the data active = activity change below about -80%; inconclusive = mostly about -51% to -80%; note: % is set by controls: 0 for no effect and ±100 for the full control effect
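Neuro2A cells in DMEM with 0.5% FBS, overnight at 37 deg C, given compound at single 50 µM final, then IGF (6 nM final) for 20 min at 37 deg C. Lysed; phospho-Akt Ser473 by HTRF after 24 h, 665/615 ratio.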
gsp ag: qHTS for Agonist of gsp, the Etiologic Mutation Responsible for Fibrous Dysplasia/McCune-Albright Syndrome: qHTS; 340,000 compounds, 0.13% hits; AID 624287, 2012; Potency, µM (series often up to 76.9 µM), for the others: at the top dose activation (cAMP increase), most hits filed as activators; gsp mutant cells, cAMP HTRF, 30 min; active = well fitted activation curve with a large enough effect; inconclusive = small, poorly fitted or top-dose-only effect, or another doubt; inactive = no such curve, though single readings can be large or run the other way; cell line not stated here;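 note: phosphodiesterase inhibitor Ro 20-1724 added with compounds to block cAMP breakdown; potency is the fitted concentration of half-maximal effect; nearly all actives have a fitted effect of over 60% in size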
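Cells in DMEM/10% FBS with G418 were pretreated with compounds in DMSO plus […] (300 uM stock) for 30 min at 37C. cAMP was measured by HTRF (cAMP-d2 plus anti-cAMP antibody-K) after 30 min at room temperature.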
Numbers without * were called inactive; [ ] = remark or other dose. Compounds with a hit are over-represented: about 1.6% of the library has one in this group of screens.

What do the screens show for `c1ccc2c(c1)oc1c(NCCCN3CCOCC3)ncnc12`?
Glioma ERSR ind: -4%; KCNH2 3.1 inh: -2; KCNH2 WT inh: 2; gsp antagonist: 8%; Akt phos inh: -109%*; gsp ag: inconclusive

How did COc1ccc(C2N(S(=O)(=O)c3ccc(C)cc3)CCN2S(=O)(=O)c2ccc(C)cc2)cc1 do in these assays?
Glioma ERSR ind: -4%; KCNH2 3.1 inh: -72*; KCNH2 WT inh: -6; gsp antagonist: -4%; gsp ag: -1%

Results for Clc1ccc(Cl)c(OCCCCN2CCCCC2)c1 ?
Glioma ERSR ind: -4%; KCNH2 3.1 inh: -158*; KCNH2 WT inh: -137*; gsp antagonist: 7%; Akt phos inh: inactive; gsp ag: -11%

What do the screens show for `CCS(=O)(=O)NCc1c(C)ncc2c1CCN(C(=O)c1ccc(F)cc1)C2`?
Glioma ERSR ind: 3%

What do the screens show for `Cc1ccc2c(/C=C/c3c[nH]c4ccccc34)ccnc2c1C`?
Glioma ERSR ind: -1%

How did CCn1nc(NC(=O)c2ccccn2)c2cc3cc(C)ccc3nc21 do in these assays?
Glioma ERSR ind: 0%; KCNH2 3.1 inh: 8; KCNH2 WT inh: 1; gsp antagonist: 35µM*; Akt phos inh: inactive; gsp ag: inconclusive

What do the screens show for `COc1ccccc1NC(=O)N1CCCC(CNC(=O)c2ccccc2Cl)C1` (stereo not given)?
Glioma ERSR ind: -6%; KCNH2 3.1 inh: 10; KCNH2 WT inh: -9; gsp antagonist: 45µM*; Akt phos inh: inactive; gsp ag: -4%

What do the screens show for `CC(=O)Oc1ccccc1C(=O)O`?
Glioma ERSR ind: -3%; KCNH2 3.1 inh: 1; KCNH2 WT inh: 11; gsp antagonist: 0%; Akt phos inh: inactive

What do the screens show for `Cc1ccc(CNC(=O)CSc2c3c(nc4cc(Cl)ccc24)CCCC3)o1`?
Glioma ERSR ind: -16%; KCNH2 3.1 inh: 14; KCNH2 WT inh: -1; gsp antagonist: 1%; Akt phos inh: -103%*; gsp ag: inconclusive

Results for Cc1ccc(CN2CCOc3ccc(C(C)(O)COc4ccccc4)cc3C2)o1 (stereo not given) ?
Glioma ERSR ind: -3%

What do the screens show for `O=C(Nc1ccccc1Cl)N1CCCN(c2nc(-c3ccccc3)ns2)CC1`?
Glioma ERSR ind: -3%; KCNH2 3.1 inh: -16; KCNH2 WT inh: 2; gsp antagonist: inconclusive; Akt phos inh: inactive; gsp ag: -38%

What do the screens show for `Cc1ncc2c(c1CNC(=O)/C=C/c1cccs1)CCN(C(=O)c1noc3c1CCCC3)C2`?
Glioma ERSR ind: -4%

What do the screens show for `CCOc1ccc(NC(=O)Cn2nc(-c3ccccc3Cl)n(CC)c2=S)cc1`?
Glioma ERSR ind: -3%; KCNH2 3.1 inh: 3; KCNH2 WT inh: 0; gsp antagonist: -2%; Akt phos inh: inactive; gsp ag: inconclusive

Results for O=C(OCC(=O)N1CCN(c2ccccc2)CC1)c1cccc(Cl)c1 ?
Glioma ERSR ind: -5%; KCNH2 3.1 inh: -2; KCNH2 WT inh: 7; gsp antagonist: 0%; Akt phos inh: -113%*; gsp ag: 19%

What do the screens show for `COc1cccc(CN2CCOc3ccc(C(O)c4cccnc4)cc3C2)c1` (stereo not given)?
Glioma ERSR ind: -3%

Results for CCOC(=O)N1CCN(C(=O)CSc2ccc3nnc(CCNC(=O)c4ccccc4)n3n2)CC1 ?
Glioma ERSR ind: -1%; KCNH2 3.1 inh: 11; KCNH2 WT inh: 3; gsp antagonist: 10%; Akt phos inh: inactive; gsp ag: 13µM*

Results for CCOc1ccc(CNC(=O)CSc2c3c(nc4cc(Cl)ccc24)CCCC3)cc1 ?
Glioma ERSR ind: 2%

Results for COc1ccc(N2C(=O)[C@@H]3C[C@H]2CN3Cc2ccc3nccnc3c2)cc1Cl ?
Glioma ERSR ind: -2%

How did Cn1nnnc1SCCNCc1ccccc1OCc1ccc(Cl)cc1 do in these assays?
Glioma ERSR ind: -1%; KCNH2 3.1 inh: 2; KCNH2 WT inh: 32; gsp antagonist: -10%; Akt phos inh: inactive; gsp ag: 34%[15.4 µM]

What do the screens show for `CCCn1c(N2CCN(Cc3ccc(Cl)cc3)CC2)nc2ccccc21`?
Glioma ERSR ind: -2%; KCNH2 3.1 inh: -79*; KCNH2 WT inh: -21; gsp antagonist: inconclusive; Akt phos inh: inactive; gsp ag: -14%

What do the screens show for `O=C(CNC(=O)/C(=C/c1ccccc1)NC(=O)c1ccc(Br)cc1)OCc1ccccc1`?
Glioma ERSR ind: 6%; KCNH2 3.1 inh: -85*; KCNH2 WT inh: inactive; gsp antagonist: -22%; Akt phos inh: inactive; gsp ag: -25%

What do the screens show for `COc1cc(C(=S)N2CCN(c3ccccc3Cl)CC2)cc(O)c1O`?
Glioma ERSR ind: -5%; KCNH2 3.1 inh: -75*; KCNH2 WT inh: -174*; gsp antagonist: -15%; Akt phos inh: inactive; gsp ag: -4%

What do the screens show for `CC1(C)Oc2cc(N)c([N+](=O)[O-])cc2O1`?
Glioma ERSR ind: 7%; KCNH2 3.1 inh: 0; KCNH2 WT inh: 0; gsp antagonist: 3%; Akt phos inh: inactive; gsp ag: 4%

Results for CC(C)(C)NC(=O)Cn1c(SCC(=O)NC2CC2)nc2ccccc21 ?
Glioma ERSR ind: -3%; KCNH2 3.1 inh: 8; KCNH2 WT inh: 4; gsp antagonist: 9%; Akt phos inh: inactive; gsp ag: -9%[15.4 µM]

What do the screens show for `O=C1CC(N2CCN(Cc3ccccc3)CC2)C(=O)N1` (stereo not given)?
Glioma ERSR ind: 1%; KCNH2 3.1 inh: -8; gsp antagonist: 13%; Akt phos inh: inactive; gsp ag: -2%

How did CCCc1cc(=O)oc2cc(OCc3ccc(OC)cc3)c(Cl)cc12 do in these assays?
Glioma ERSR ind: -4%; KCNH2 3.1 inh: -74*; KCNH2 WT inh: -18; gsp antagonist: 1%; Akt phos inh: inactive; gsp ag: -2%

How did O=C(CSc1oc(-c2ccco2)nc1S(=O)(=O)c1ccccc1)NCC1CCCO1 (stereo not given) do in these assays?
Glioma ERSR ind: -6%; KCNH2 3.1 inh: -18; KCNH2 WT inh: -6; gsp antagonist: -3%; Akt phos inh: -101%*; gsp ag: 23%

How did Cc1ccc(-c2nc(CS(=O)CC(=O)NC3CC3)c(C)o2)cc1 (stereo not given) do in these assays?
Glioma ERSR ind: -4%; KCNH2 3.1 inh: 13; KCNH2 WT inh: -5; gsp antagonist: -27%; gsp ag: -11%
